hcDAF-12 act: activates DAF-12 receptor from parasite H. contortus | activation, % at 6.8 µM | actives 1.4% (n = 370,000) | HEK293 hcDAF-12 lit1-tk-luc reporter, luminescence; 0% DMSO, 100% Δ7-dafachronic acid;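 active means activation above the mean of all tested compounds plus 3 SD, cut at about 5.5% in these data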
SMARCA2 act: activators of SMARCA2 function | MG213 cells, MMTV-luciferase reporter, dexamethasone, overnight | actives 1% (n = 370,000) | activation, % at 9.1 µM; in the data active means activation above about 7.8%
DAX1 inh-1: NR0B1 (DAX1) inhibition; inhibition, % at 6.75 µM; P51843; actives 0.99% (n = 340,000); AID 504766; HEK293 Gal4-DAX1 luciferase reporter, luminescence;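 active means inhibition above the mean over all tested compounds plus 3 SD, cut at about 4.2% in these data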;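 further: inhibition shows as a rise in luminescence from relieved DAX1 repression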
Target sequence (P51843 207-470 limits assumed): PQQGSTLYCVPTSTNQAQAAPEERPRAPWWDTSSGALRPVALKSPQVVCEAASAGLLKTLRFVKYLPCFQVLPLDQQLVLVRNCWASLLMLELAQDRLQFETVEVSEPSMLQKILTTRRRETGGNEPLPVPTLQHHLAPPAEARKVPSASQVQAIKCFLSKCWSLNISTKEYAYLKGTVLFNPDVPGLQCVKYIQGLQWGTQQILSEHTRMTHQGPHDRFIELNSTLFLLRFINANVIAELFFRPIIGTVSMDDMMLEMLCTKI
DAX1 inh-2: blocks DAX1 repression of SF-1 activated StAR promoter; HEK293T StAR-luciferase reporter, SF-1/DAX-1 repression relief; inhibition, % at 6.8 µM; actives 1.1% (n = 370,000); AID 652010;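 active means inhibition above the mean over all tested compounds plus 3 SD, cut at about 3.6% in these data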;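 further: higher inhibition means more luminescence from relief of DAX-1 repression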
ssDAF12 agonist: activates DAF-12 receptor from parasite S. stercoralis; activation, % at 6.8 µM; actives 1% (n = 370,000); HEK293 ssDAF-12/GRIP1 lit1-tk-luc reporter, luminescence; % of 3 µM dafachronic acid response; AID 652126;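 active means activation above the mean over all tested compounds plus 3 SD, cut at about 0.9% in these data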
hgDAF-12 ag: agonists of H. glycines DAF-12 nuclear receptor | HEK293 GAL4-hgDAF12 UAS-luciferase reporter, agonist luminescence; normalized to butyrate control | activation, % at 6.8 µM | actives 1.8% (n = 370,000) | AID 687014;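 active means activation above a cutoff set at the mean of all screened compounds plus 3 SD, cut at about 10% in these data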
Hits are given with their value; n = inactive; x = no result shown; ! = not active in a repeat. The list is not random: actives were taken first. Their share in the collection is about 4.8%.

SMILES	hcDAF-12 act	SMARCA2 act	DAX1 inh-1	DAX1 inh-2	ssDAF12 agonist	hgDAF-12 ag
CCOc1ccc(N2C(=O)CC(N3CCN(c4ccc([N+](=O)[O-])cc4)CC3)C2=O)cc1 (configuration not stated)	n	n	n	n	n	n
COc1cc(-c2cnc3c(NC=O)cc(-c4ccc(S(C)(=O)=O)cc4)cn23)cc(OC)c1OC	n	n	x	n	n	n
O=C(NN=Cc1ccccc1Cl)c1cccc2ccccc12	n	n	n	n	n	n
CCOC(=O)CN1CCCc2nc(-c3ccc(OC)cc3)ccc21	n	n	x	n	n	n
Cc1nc2cc3ccccc3cc2c(=O)[nH]1	n	n	n	n	n	n
C/C(=N\NC(=O)c1c(Br)c(C)nn1C)c1ccc(NC(=O)c2ccoc2C)cc1	n	n	n	n	n	12
COc1ccc(OC)c(S(=O)(=O)N2CCC(C(=O)N3CCN(C4CCCCC4)CC3)CC2)c1	n	n	x	4.2	n	n
Cc1ccc(CCNC(=O)c2cccc(N3CCCC3=O)c2)cc1	x	x	n	x	x	x
CC1COC(Cn2c3ccccc3c3ccccc32)O1 (configuration not stated)	n	n	n	n	n	n
O=[N+]([O-])c1cccc(-c2nc(-c3ccccc3)no2)c1	n	n	n	n	n	n
Cc1ccc2nc(-c3ccccn3)c(Nc3ccccc3C)n2c1	n	n	n	n	n	n
CC1CCCN(C(C(=O)Nc2ccc3c(c2)OCO3)c2ccccc2)C1 (configuration not stated)	6.3	n	n	n	n	n
CCOC1=C2[C@@H](CN(S(=O)(=O)c3ccc(C)cc3)[C@H]2c2cccc3ccccc23)[C@H]2C(=O)N(c3ccccc3)C(=O)[C@H]2C1	n	n	x	n	n	n
Cc1[nH][nH]c(=O)c1C(c1ccccc1[N+](=O)[O-])C(C#N)C#N (configuration not stated)	n	n	n	n	n	n
COC(=O)/C=C/c1sc2nc(C)cc(C)c2c1N=CN(C)C	5.6	n	x	n	n	n
Fc1ccccc1-c1nc2ncccc2o1	n	n	n	n	n	n
CN1CCN(c2nc3ccccn3c(=O)c2/C=C(\C#N)S(=O)(=O)c2ccccc2)CC1	n	n	n	n	n	n
Brc1cccc2sc(N3CCCC3)nc12	n	n	n	n	n	10.9
Cc1cc(OC(C)C(=O)NCC2CCC(C(=O)O)CC2)c2c(C)c(Cc3ccccc3)c(=O)oc2c1 (configuration not stated)	n	n	6.6	n	n	n
O=C(CCS(=O)(=O)c1ccccc1)Nc1ccc(Cl)cn1	n	n	n	n	n	n
Cc1cccnc1NC(=O)c1ccccc1NC(=O)C(C)(C)C	n	n	n	n	n	n
Cc1cccc(NC(=S)NNC(=O)c2csc(C(C)C)c2)c1	n	n	n	n	n	n
CCN(CC)CCN1C(=O)C(O)=C(C(C)=O)C1c1ccccc1[N+](=O)[O-] (configuration not stated)	6.3	n	n	n	1.4	n
Cc1ccc(NC(=O)c2ccc3nc[nH]c3c2)cc1C	5.9	n	n	n	n	n
CC(C)NC(=O)Nc1ccc2c(c1)C(=O)N([C@H](C)CO)C[C@H](C)[C@@H](CN(C)C(=O)Nc1ccc(C(F)(F)F)cc1)O2	n	n	4.5	n	n	n
SMILES	hcDAF-12 act	SMARCA2 act	DAX1 inh-1	DAX1 inh-2	ssDAF12 agonist	hgDAF-12 ag
Cc1ccc(SCC(=O)NCCc2ccccc2)cc1	n	n	n	n	1.7	n
Cc1ccc(C2=NN(CC(=O)NCc3cccs3)C(=O)CC2)cc1	n	n	5.4	n	n	n
COc1ccc(/C=C/C(=O)c2ccc(Cl)cc2)c(OC)c1	n	n	n	n	n	16
CC(C)CN1CCN(Cc2c[nH]c3ccccc23)CC1CCO (configuration not stated)	n	n	n	n	n	n
CCCCNS(=O)(=O)c1ccc(NC(=O)Cc2ccccc2[N+](=O)[O-])cc1	n	n	n	n	2.0	n
CC(C)C1=NN(C(=O)c2ccccc2)C(O)(C(C)(C)C)C1 (configuration not stated)	n	n	n	n	n	12
COc1ccc(Cc2nnc(NC(=O)c3ccc(F)cc3)s2)cc1OC	n	n	n	n	n	n
CCN(CC)S(=O)(=O)c1ccc(-c2csc(C)n2)cc1	n	n	6.5	n	n	n
O=C(O)CSc1nc2c(c(C(F)(F)F)n1)CCCC2	n	n	5.1!	n	n	n
O=C(NN1C(=O)C2C(c3ccccc3)C=CC(c3ccccc3)C2C1=O)c1ccccc1 (configuration not stated)	n	n	n	n	n	n
COCCOc1ccc(C(F)(F)F)cc1NC(=O)CN1C(=O)NC(C)(c2ccc3c(c2)OCO3)C1=O (configuration not stated)	n	n	7.6	n	n	n
Cc1nc2ncnn2c(N2CCC(C(=O)NC3CCCC3)CC2)c1Cc1ccccc1	n	n	n	n	n	n
CCN(CC)S(=O)(=O)c1cccc(-c2nnc(SCc3ncc(-c4ccccc4)o3)n2C)c1	n	n	n	n	n	n
COc1ccc(NC(=O)C(NC(=O)Cc2cccs2)c2ccc(C)cc2)cc1 (configuration not stated)	n	n	4.7	n	n	n
CCc1ccc(S(=O)(=O)NCCc2cn3ccc(C)cc3n2)s1	n	n	n	n	n	n
CCCC(=O)Nc1nc2ccc(C(=O)OCC)cc2s1	n	n	n	n	n	n
CCC(C)n1c(=S)[nH]c2c(sc3ccc([N+](=O)[O-])cc32)c1=O (configuration not stated)	n	n	n	n	3.4	n
Clc1cccc(Cc2c(-c3ccccc3)nc3ccc(Br)cn23)c1	n	n	x	n	n	n
O=C(Nc1nc2c(s1)CCCC2)c1ccc(N2C(=O)CCC2=O)cc1	n	n	n	4.2	n	n
CCN(C(=O)COC(=O)/C=C/c1ccc(S(=O)(=O)N2CCc3ccccc32)cc1)C1CCS(=O)(=O)C1 (configuration not stated)	n	n	x	n	n	n
COc1ccc2cc(C(=O)NCCCN3CCCC3=O)[nH]c2c1	6.2	n	n	n	n	n
O=C(NCN1C(=O)C2C3C=CC(C3)C2C1=O)Nc1ccccn1 (configuration not stated)	n	n	n	n	n	n
C#CCN1C(=O)S/C(=C/C=C/c2ccc(N(C)C)cc2)C1=O	n	n	n	n	n	13
Cc1cc(OCC(=O)NCC2CCC(C(=O)O)CC2)c2c(C)cc(=O)oc2c1 (configuration not stated)	n	n	n	n	n	n
CCOc1ccc(/C=N/NC(=O)CC(=O)NCc2ccccc2)cc1	n	n	n	n	n	n
SMILES	hcDAF-12 act	SMARCA2 act	DAX1 inh-1	DAX1 inh-2	ssDAF12 agonist	hgDAF-12 ag
O=C(Cn1cc2c(n1)CCCC2)N1CCc2ccccc21	n	n	4.5	n	n	n
Cc1cccc(C(=O)N2CCN(c3ccc(N4CCOCC4)nn3)CC2)c1	n	n	4.4	n	2.2	n
COC(=O)CCCCCCCCC(=O)Nc1nc2ccccc2s1	n	n	n	n	n	n
COCC1CCCCN1C(=O)c1ccc(OC2CCN(Cc3ccccn3)CC2)cc1 (configuration not stated)	n	n	n	n	n	n
O=C(Nc1nc2ccccc2s1)c1c(F)cccc1Cl	n	n	n	n	n	n
CCN(C(=O)CCc1cn(CC)c2ccccc12)c1ccc(Oc2cccnc2)cc1	n	n	x	3.6	n	11
COc1ccc(Cl)cc1NC(=O)COC(=O)Cc1cc(OC)c(OC)c(OC)c1	n	n	n	n	2.8	n

Bioassay records (PubChem)
